According to PubChem BioAssay (NCATS):
Results filed as inconclusive are left out. Active and inactive are the calls of the source. The call rests on the fitted dose curve; in most records, active means well fitted curve in the direction sought with a large enough effect; inconclusive means small, poorly fitted or top-dose-only effect, or another doubt; inactive means no such curve, though single readings can be large; an effect the other way counts as inactive or inconclusive.

Key:
[1] = target: Glutathione peroxidase 1 (Homo sapiens) (UniProt P07203); test: Primary qHTS Assay for Inhibitors of Recombinant Selenoprotein Glutathione Peroxidase 1 (GPX1) (AID 1845191); further: nearly all actives have a fitted effect of over 65% in size; on activity, negative = inhibition: on the % scale 0 is the no-effect control and ±100 the full control effect
Outline: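 GR-coupled readout: NADPH consumption tracked by fluorescence, ex 340/em 450 nm, at t=0 and after 15 min at RT. Final mix 10 nM GPX1, 1 mM GSH, 0.5 mM CHP, 0.5 mM NADPH, 100 nM GR, 0.01% BSA, following 30 min enzyme–compound preincubation.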

[2] = target: Phospholipid hydroperoxide glutathione peroxidase GPX4 (Homo sapiens) (UniProt P36969); test: Primary qHTS Assay for Inhibitors of Recombinant Selenoprotein Glutathione Peroxidase 4 (GPX4) (AID 1845192); further: nearly all actives have a fitted effect of over 65% in size; on activity change, negative = inhibition: series mostly up to about 50 µM; on the % scale 0 is the no-effect control and ±100 the full control effect
Outline: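 Steps: GPX4 plus compound, 30 min RT; add GR/GSH/NADPH master mix; start with cumene hydroperoxide; read 340/450 nm fluorescence at 0 and 15 min. Finals were 200 nM GPX4, 1 mM GSH, 0.5 mM CHP, 0.5 mM NADPH, 100 nM GR.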

[3] = target: Luciferin 4-monooxygenase (Photinus pyralis) (UniProt P08659); test: Primary firefly luciferase (FLuc) qHTS assay for identification of artifact compounds. (AID 1845220); further: nearly all actives have a fitted effect of over 60% in size; further: potency means the concentration at half of the fitted maximal effect;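 on activity change, negative = inhibition: series mostly up to about 54 µM; plate controls were DMSO vehicle for no effect and no enzyme for full effect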
Outline: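 Enzymatic FLuc inhibition assay: compounds pre-exposed to luciferin/ATP (10 uM each) for 15 min, then purified P. pyralis enzyme at 10 nM added. Read-out: luminescence at 5 min.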

[4] = Primary fluorescence-based thiol-reactive (MSTI) qHTS assay for identification of artifact compounds. (AID 1845221); further: nearly all actives have a fitted effect of over 65% in size; further: potency means the concentration at half of the fitted maximal effect;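 on activity change, negative = thiol reactive: series mostly up to about 54 µM; thiol-reactive compounds lower the probe fluorescence signal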
Outline: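 Thiol-reactive compounds detected by quenching of 4 uM MSTI fluorescence (525/598 nm) after 1 h room-temperature dark incubation in PBS pH 7.4, 2% DMSO. qHTS titration; percent inhibition Hill-fitted against Acetyl-MSTI/MSTI controls.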

[5] = tested on: Nanoluciferase (engineered Oplophorus gracilirostris luciferase); test: Primary Nanoluciferase (NLuc) qHTS assay for identification of artifact compounds. (AID 1845222);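 further: NLuc secreted into diluted conditioned medium of S16 cells; series mostly up to about 54 µM; 0% = DMSO and -100% = no enzyme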
Outline: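 S16 cell supernatant NLuc, 1:55; cpds qHTS; 15 min RT dark; Nano-Glo substrate 1:100, 5 min; luminescence; Hill fit of % inhibition.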

[6] = Primary redox qHTS assay for identification of artifact compounds. (AID 1845223);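 further: 0% = DMSO and 100% = reference compound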
Outline: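 Redox-cycling detection via DTT (250 uM final) oxidation coupled to Amplex Red (25 uM)/HRP (250 mU/mL) in HBSS. 15 min preincubation plus 30 min after DTT, room temperature. Ex/Em 525/598 nm; 4-parameter Hill fit against DMSO and 10 uM DA3003.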

Sequence of Glutathione peroxidase 1 (Homo sapiens) (P07203 whole entry, looked up): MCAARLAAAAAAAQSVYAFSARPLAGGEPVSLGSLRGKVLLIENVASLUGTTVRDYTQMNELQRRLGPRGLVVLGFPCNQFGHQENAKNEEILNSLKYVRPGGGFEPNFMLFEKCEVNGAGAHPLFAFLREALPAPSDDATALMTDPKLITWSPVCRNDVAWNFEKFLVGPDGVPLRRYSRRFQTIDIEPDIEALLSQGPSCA
Sequence of Phospholipid hydroperoxide glutathione peroxidase GPX4 (Homo sapiens) (P36969 whole entry, looked up): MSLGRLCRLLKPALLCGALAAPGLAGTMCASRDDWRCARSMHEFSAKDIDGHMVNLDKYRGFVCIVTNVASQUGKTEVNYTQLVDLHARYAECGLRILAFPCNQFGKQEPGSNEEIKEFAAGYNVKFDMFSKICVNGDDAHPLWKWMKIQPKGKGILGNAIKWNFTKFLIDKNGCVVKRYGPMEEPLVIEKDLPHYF

CN(C)CCN(Cc1ccc(-c2ccc(CNCCc3ccccc3)cc2)cc1)C(=O)CCC1CCCC1
inactive: Potency [1] | Potency [2] | Potency [3] | Potency [4] | Potency [5] | Potency [6]

CC(=O)OC(C)(C)/C=C/C(=O)[C@](C)(O)[C@H]1C(O)C[C@@]2(C)[C@@H]3CC=C4[C@@H](C=C(O[C@@H]5O[C@H](CO)[C@@H](O)[C@H](O)[C@H]5O)C(=O)C4(C)C)[C@]3(C)C(=O)C[C@]12C (some centres not stated)
inactive: Potency [1] | Potency [2] | Potency [3] | Potency [4] | Potency [5] | Potency [6]

Cc1ccc(NC(=O)c2ccc(CN3CCNCC3)cc2)cc1Nc1nccc(-c2cccnc2)n1
inactive: Potency [1] | Potency [2] | Potency [4] | Potency [5] | Potency [6]
active: Potency [3] 6.75 µM

CCCCc1c(-c2ccc(OC)cc2)[nH]c2nccnc12
inactive: Potency [1] | Potency [2] | Potency [3] | Potency [4] | Potency [5] | Potency [6]

CC(=O)OC(C)(C)/C=C/C(=O)C(C)(O)C1C(O)CC2(C)C3CC=C(C(C)(C)C(=O)O)C(CC(=O)O)C3(C)C(=O)CC12C (configuration not stated)
inactive: Potency [1] | Potency [2] | Potency [3] | Potency [4] | Potency [5] | Potency [6]

C=C1C(=O)OC2/C=C(\COC(C)=O)CC/C=C(\C=O)CC(OC(=O)C(C)CC)C12 (configuration not stated)
inactive: Potency [1] | Potency [2] | Potency [3] | Potency [4] | Potency [5] | Potency [6]

COc1ccc2c(NC(=O)Nc3cccc(C(F)(F)F)n3)ccnc2c1
inactive: Potency [1] | Potency [2] | Potency [3] | Potency [4] | Potency [5] | Potency [6]

C/C=C(/C)C(=O)O[C@H]1[C@H](OC(=O)/C(C)=C\C)[C@@]23C(CC1(C)C)[C@]1(CCC4[C@@]5(C)CC[C@H](O[C@@H]6O[C@H](C(=O)O)[C@@H](O)[C@H](O[C@@H]7O[C@H](CO)[C@H](O)[C@H](O)[C@H]7O[C@@H]7O[C@@H](C)[C@H](O)[C@@H](O)[C@H]7O[C@@H]7OC[C@@H](O)[C@H](O)[C@H]7O)[C@H]6O[C@@H]6O[C@H](CO)[C@H](O)[C@H](O)[C@H]6O)C(C)(C)C5CC[C@@]4(C)[C@]1(C)C[C@H]2O)O[C@H]3O (some centres not stated)
inactive: activity, negative = inhibition [1] -2.94% [at 9.52 µM] | activity change, negative = inhibition [2] -2.35% [at 9.73 µM] | activity change, negative = inhibition [3] 4.78% [at 11.6 µM] | activity change, negative = thiol reactive [4] 718% [at 11.5 µM] | activity, negative = inhibition [5] 3.76% [at 11.6 µM] | redox activity (% of DA3003) [6] 13% [at 11.5 µM]

CNC(=O)[C@@H](c1ccccc1)N1CCc2cc(OC)c(OC)cc2[C@@H]1CCc1ccc(C(F)(F)F)cc1
inactive: Potency [1] | Potency [2] | Potency [3] | Potency [4] | Potency [5] | Potency [6]

C=C(CCC1C(C)(O)CCC2C(C)(C)C(O)CCC12C)C(O)CO (configuration not stated)
active: Potency [4] 13.1 µM
inactive: Potency [1] | Potency [2] | Potency [3] | Potency [5] | Potency [6]

COc1c(C)cc(NC(=O)c2nn(Cc3ccc(F)cc3)c3c2CN(C(=O)c2ccc[nH]2)C[C@]3(C)C(N)=O)cc1C
inactive: Potency [1] | Potency [2] | activity change, negative = inhibition [3] 2.65% [at 11.6 µM] | activity change, negative = thiol reactive [4] 108% [at 11.5 µM] | activity, negative = inhibition [5] 0.489% [at 11.6 µM] | redox activity (% of DA3003) [6] 7.9% [at 11.5 µM]

CCn1c(-c2nonc2N)nc2c(C#CCO)ncc(OCCCN)c21
inactive: Potency [1] | Potency [2] | Potency [3] | Potency [4] | Potency [5] | Potency [6]
